# Results filed as inconclusive are left out. A call without a number means that no potency is given here. A number with no mark means an inactive call. The source made the active and inactive calls. The call rests on the fitted dose curve; in most records, active means well fitted inhibition curve with a large enough effect; inconclusive means small, poorly fitted or top-dose-only effect; inactive means flat fitted curve, though single readings scatter.
# Test system: WaGa
# Assay: qHTS assay to identify novel small-molecules to repurpose for Merkel cell carcinoma treatment (AID 1296009); further: nearly all actives have a fitted effect of over 60% in size
# Settings: MCC and control cell lines, CellTiter-Glo viability, 72 h; series mostly up to 46 µM; activity change, negative = cytotoxicity: at the top concentration
# Outline: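 Cells were incubated with compound for 72 hr at 37 degree celsius before CellTiter-Glo addition. Luminescence was normalized with no-cell wells as full cytotoxicity and DMSO as baseline.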
Structure (SMILES),"activity change, negative = cytotoxicity",Potency
Cc1ccc(C(=O)c2cc(O)c(O)c([N+](=O)[O-])c2)cc1,-9.7%,
Cc1nccn1CC1CCc2c(c3ccccc3n2C)C1=O (stereo not drawn),,inactive
CC(S)C(=O)NCC(=O)O (stereo not drawn),,inactive
COCCCOc1ccnc(CS(=O)c2nc3ccccc3[nH]2)c1C (stereo not drawn),,inactive
CC(C)c1ccc2oc3nc(N)c(C(=O)O)cc3c(=O)c2c1,,inactive
COc1cc2c(cc1OC)C1CC(=O)C(CC(C)C)CN1CC2 (stereo not drawn),1.61%,
CNC[C@@H](O)[C@@H](O)[C@H](O)[C@H](O)CO,8.46%,
Cc1ccc(Nc2nccc(N(C)c3ccc4c(C)n(C)nc4c3)n2)cc1S(N)(=O)=O,-5.87%,
O=C(NCCO[N+](=O)[O-])c1cccnc1,,inactive
CC1(C)NC(=O)N(c2ccc([N+](=O)[O-])c(C(F)(F)F)c2)C1=O,,inactive
Clc1ccc2c(N3CCN(CCCN4CCN(c5ccnc6cc(Cl)ccc56)CC4)CC3)ccnc2c1,-1.24% [at 16.1 µM],
Oc1ccc(OCc2ccccc2)cc1,,inactive
Cc1ccc(NC(=O)c2ccc(CN3CCN(C)CC3)cc2)cc1Nc1nccc(-c2cccnc2)n1,-4.23%,
NC(=O)Cc1cccc(C(=O)c2ccccc2)c1N,,inactive
c1cnc2cc3c(cc2n1)C1CNCC3C1,4.99%,
c1ccc2[nH]c(-c3cscn3)nc2c1,,inactive
OC(CN1CCN(c2cccc(Cl)c2)CC1)C(c1ccccc1)c1ccccc1 (stereo not drawn),-0.319%,
Nc1nc(OCc2ccccc2)c2[nH]cnc2n1,-4.71%,

# Reference: PubChem BioAssay (NCATS)
